In PubChem BioAssay (EPA / NIEHS):
Calls of active or inactive are those of the source. Rule for the calls: active = hit-call score of the fitted dose curve at least 0.9, where 1 is the maximum; inactive = score below 0.9.

Assay: APR_HepG2_p53Act_24hr: Apredica 24-hour HepG2 Assay for p53 Activation (AID 2282913)
Conditions: high-content imaging, actives raise or lower the signal
Protocol: APR_HepG2_24hr is a cell-based, multiplexed-readout assay that uses HepG2, a human liver cell line, with measurements taken at 24 hours after chemical dosing in a 384-well plate.APR_HepG2_p53Act_24hr is one of 10 assay component(s) measured or calculated from the APR_HepG2_24hr assay. It is designed to make measurements of dna content, a form of viability reporter, as detected with fluorescence intensity signals by HCS Fluorescent Imaging technology.Data from the assay component APR_HepG2_p53Act_24hr was analyzed into 1 assay endpoint. This assay endpoint, APR_HepG2_p53Act_24hr, was analyzed with bidirectional fitting relative to DMSO as the negative control and baseline of activity. Using a type of viability reporter, measures of protein for gain or loss-of-signal activity can be used to understand the signaling at the pathway-level as they relate to the gene TP53. Furthermore, this assay endpoint can be referred to as a primary readout, because this assay has produced multiple assay endpoints where this one serves a signaling function. To generalize the intended target to other relatable targets, this assay endpoint is annotated to the dna binding intended target family, where the subfamily is tumor suppressor.
Cells were treated with dimethyl sulfoxide (DMSO) as a solvent control at a final concentration of 0.5% v/v or with compounds in DMSO with a resulting final DMSO concentration of 0.5% v/v. Compound treatment was done at concentrations of 0.39, 0.78, 1.56, 3.12, 6.24, 12.5, 25, 50, 100, and 200 uM in duplicate on each plate. Cells were treated with compounds for 1, 24, or 72 hr. Carbonyl […] m-chloro-phenylhydrazone (CCCP) and taxol were used as positive controls for mitochondrial function and cytoskeletal stability, respectively; DMSO served as the negative control for this experiment. Cells were fixed by the direct addition of 50 uL formaldehyde in Hank's Balanced Salt Solution (HBSS) to a final concentration of 3.7%. After incubation in the fixation medium for 30 min at room temperature (293-298 K), cells were rinsed twice with HBSS and treated with cell permeabilization buffer (16 uL of 0.5% Triton X-100) for 10 min at room temperature (293-298 K) before labeling. For mitochondrial membrane potential and mitochondrial measurements, pre-fixed cells were incubated with 50 uL of MitoTracker Red CMXRos (Invitrogen) at a concentration of 250 nM for 30 min before fixation. In the remaining cases, post-fixed cells were labeled by incubation with a multiplexed mixture of primary antibodies in HBSS for 60 min at room temperature (293-298 K) to detect immunoreactivity of c-Jun (1:500), phospho-histone H3 (1:100), phospho-histone H2A.x (1:200), p53 (1:400), alpha-tubulin (1:200) and Hoechst 33342 (2 ug/mL). Cells were labeled for multiplexed imaging on two separate plates: a) Hoechst 33342, MitoTracker Red, phospho-histone H3, and alpha-tubulin, and b) Hoechst 33342, phospho-histone H2A.x, and c-Jun. A final rinse with HBSS (50 uL) was performed before analysis. The primary and secondary antibodies for the proteins were phospho-histone H3 (rabbit anti-phospho-histone H3 and FITC-donkey anti-rabbit IgG), phospho-histone H2A.x (mouse anti-phospho-histone H2A.x and FITC-donkey anti-mouse IgG), c-Jun (rabbit anti-phospho-c-Jun and Cy3-donkey anti-rabbit IgG), p53 (sheep anti-p53 and Cy5-donkey anti-sheep IgG), alpha-tubulin (mouse anti-alpha-tubulin and Cy5-donkey anti-mouse IgG). These antibodies are available as the CellCiphr HepG2 assay kit (Millipore).Digital images of each well were captured using a Cellomics ArrayScan VTI (Thermo Scientific Cellomics) (0.8 NA objective, 0.63x optical coupler, and XF-93 filter set) at 20x magnification. The images were acquired using the autofocus feature of the ArrayScan instrument, which entails the following steps. First, the camera focuses on channel 1 (Hoechst 33342), where nuclei are identified. Second, a Z offset of 1 um is used for capturing mitochondria (MitoTracker Red). […]

Row | Compound | outcome | AC50
1 | N#Cc1c(Cl)cccc1Cl | inactive | 
2 | COP(=O)(OC)O/C(C)=C/C(=O)N(C)C | inactive | 
3 | CCCCC(O)(Cn1cncn1)c1ccc(Cl)cc1Cl (stereo not given) |  | 105 µM (active)
4 | Cn1c(-c2ccccc2)cc(-c2ccccc2)[n+]1C | inactive | 
5 | N#CN=C1SCCN1Cc1ccc(Cl)nc1 | inactive | 
6 | CCSC(=O)N1CCCCCC1 | inactive | 
7 | CCOc1nc(F)cc2nc(S(=O)(=O)Nc3c(Cl)cccc3Cl)nn12 | inactive | 
8 | CCNP(=S)(OC)O/C(C)=C/C(=O)OC(C)C (stereo not given) | inactive | 
9 | Clc1cccc(C(Cl)(Cl)Cl)n1 | inactive | 
10 | CCCCOCN(C(=O)CCl)c1c(CC)cccc1CC | inactive | 
11 | CC(C)NC(=O)N1CC(=O)N(c2cc(Cl)cc(Cl)c2)C1=O | inactive | 
12 | CS(=O)(=O)c1cc(C(F)(F)F)ccc1C(=O)c1cnoc1C1CC1 | inactive | 
13 | CC(C)(C)C(=O)C(Oc1ccc(Cl)cc1)n1cncn1 (stereo not given) | inactive | 
14 | CCOP(=O)(OCC)Oc1nc(Cl)c(Cl)cc1Cl | inactive | 
15 | CSC(=O)c1c(C(F)F)nc(C(F)(F)F)c(C(=O)SC)c1CC(C)C | inactive | 
16 | CC1(C)CON(Cc2ccccc2Cl)C1=O | inactive | 
17 | CC1(C)C(C=C(Cl)Cl)C1C(=O)OC(C#N)c1cccc(Oc2ccccc2)c1 (stereo not given) | inactive | 
18 | CN=C=S | inactive | 
19 | CC1(C)C(C(=O)OC(C#N)c2cccc(Oc3ccccc3)c2)C1(C)C (stereo not given) | inactive | 
20 | CO/N=C(/C1=NOCCO1)c1ccccc1Oc1ncnc(Oc2ccccc2Cl)c1F | inactive | 

Row | Compound | outcome | AC50
21 | CC(C)N1C(=O)c2ccccc2NS1(=O)=O | inactive | 
22 | COC(=O)c1c(C(F)F)nc(C(F)(F)F)c(C2=NCCS2)c1CC(C)C | inactive | 
23 | CCN(CC)c1nc(C)cc(OP(=S)(OC)OC)n1 | inactive | 
24 | COCC(=O)N(c1c(C)cccc1C)C(C)C(=O)OC (stereo not given) | inactive | 
25 | CC(C)C1(C)N=C(c2ncccc2C(=O)O)NC1=O (stereo not given) | inactive | 
26 | Clc1nc(Cl)nc(Nc2ccccc2Cl)n1 | inactive | 
27 | CC1(C)CCC(=Cc2ccc(Cl)cc2)C1(O)Cn1cncn1 (stereo not given) | inactive | 
28 | COC(=O)NS(=O)(=O)c1ccc(N)cc1 | inactive | 
29 | CCN(CC)C(=O)C(C)Oc1cccc2ccccc12 (stereo not given) | inactive | 
30 | CCOc1nc(C(Cl)(Cl)Cl)ns1 | inactive | 
31 | OC(c1ccc(Cl)cc1)(c1ccc(Cl)cc1)C(Cl)(Cl)Cl |  | 112 µM (active)
32 | O=C(Nc1ccccc1-c1ccc(Cl)cc1)c1cccnc1Cl | inactive | 
33 | COCC(C)N(C(=O)CCl)c1c(C)csc1C (stereo not given) |  | 92.6 µM (active)
34 | Nc1c(Cl)c(Cl)nc(C(=O)O)c1Cl | inactive | 
35 | CCOC(=O)C(C)OC(=O)c1cc(Oc2ccc(C(F)(F)F)cc2Cl)ccc1[N+](=O)[O-] (stereo not given) | inactive | 
36 | Nc1cnn(-c2ccccc2)c(=O)c1Cl | inactive | 
37 | CCC(C)n1c(=O)[nH]c(C)c(Br)c1=O (stereo not given) | inactive | 
38 | Cc1c(COC(=O)[C@@H]2[C@H](/C=C(\Cl)C(F)(F)F)C2(C)C)cccc1-c1ccccc1 | inactive | 
39 | O=c1n(Cl)c(=O)n(Cl)c(=O)n1Cl | inactive | 
40 | CC(C)Oc1cccc(NC(=O)c2ccccc2C(F)(F)F)c1 | inactive | 
